Reference: PubChem BioAssay (EPA / NIEHS)
Results filed as inconclusive are left out. Some compounds were tested as several samples or in several runs, with calls that do not always agree. The source made the active and inactive calls. The calls were made as follows: active = hit-call score of the fitted dose curve at least 0.9, where 1 is the maximum; inconclusive = response in the unintended direction; inactive = score below 0.9.

Biological target: Agonist Androgen Response Element (ARE), AR (gene 367) (UniProt P10275)
Sequence (P10275 whole entry, looked up): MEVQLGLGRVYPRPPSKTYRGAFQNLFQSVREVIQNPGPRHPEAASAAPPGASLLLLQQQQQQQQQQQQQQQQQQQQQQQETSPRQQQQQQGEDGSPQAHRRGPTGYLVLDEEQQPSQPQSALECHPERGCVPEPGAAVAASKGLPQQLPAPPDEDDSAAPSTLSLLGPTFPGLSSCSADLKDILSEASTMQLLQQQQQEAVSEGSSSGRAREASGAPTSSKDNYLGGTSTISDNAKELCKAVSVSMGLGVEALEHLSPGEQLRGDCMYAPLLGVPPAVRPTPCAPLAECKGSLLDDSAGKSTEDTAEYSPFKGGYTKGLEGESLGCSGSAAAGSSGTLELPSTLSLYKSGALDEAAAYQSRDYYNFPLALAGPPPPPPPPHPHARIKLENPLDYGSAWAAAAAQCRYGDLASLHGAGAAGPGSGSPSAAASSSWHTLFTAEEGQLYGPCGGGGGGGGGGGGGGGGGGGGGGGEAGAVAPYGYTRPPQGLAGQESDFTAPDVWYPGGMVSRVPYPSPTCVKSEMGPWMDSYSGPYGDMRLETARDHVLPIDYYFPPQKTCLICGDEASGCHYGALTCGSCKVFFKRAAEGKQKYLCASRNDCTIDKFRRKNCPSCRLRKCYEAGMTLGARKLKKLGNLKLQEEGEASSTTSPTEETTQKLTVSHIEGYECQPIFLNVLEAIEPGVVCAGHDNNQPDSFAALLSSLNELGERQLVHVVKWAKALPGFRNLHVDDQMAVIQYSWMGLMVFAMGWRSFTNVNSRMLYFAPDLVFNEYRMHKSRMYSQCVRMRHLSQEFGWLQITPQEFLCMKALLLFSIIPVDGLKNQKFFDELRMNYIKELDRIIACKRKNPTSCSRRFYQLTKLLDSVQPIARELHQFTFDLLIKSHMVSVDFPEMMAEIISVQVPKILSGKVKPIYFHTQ
Experiment: OT_AR_ARELUC_AG_1440: Odyssey Thera (OT) 24-hour CHO-K1 Luciferase Assay for Agonist Androgen Response Element (ARE) (AID 2283379)
Procedure: OT_AR_ARELUC_AG_1440 is a cell-based, single-readout assay that uses CHO-K1, a chinese hamster ovary cell line, with measurements taken at 24 hours after chemical dosing in a 384-well plate.OT_AR_ARELUC_AG_1440 is one of one assay component(s) measured or calculated from the OT_AR_ARELUC_AG_1440 assay. It is designed to make measurements of luciferase induction, a form of inducible reporter, as detected with bioluminescence signals by Luciferase technology.Data from the assay component OT_AR_ARELUC_AG_1440 was analyzed into 1 assay endpoint. This assay endpoint, OT_AR_ARELUC_AG_1440, was analyzed in the positive analysis fitting direction relative to DMSO as the negative control and baseline of activity. Using a type of inducible reporter, measures of receptor for gain-of-signal activity can be used to understand the reporter gene at the pathway-level as they relate to the gene AR. Furthermore, this assay endpoint can be referred to as a primary readout, because the performed assay has only produced 1 assay endpoint. To generalize the intended target to other relatable targets, this assay endpoint is annotated to the nuclear receptor intended target family, where the subfamily is steroidal.
To identify AR agonists, CHO-K1 cells are seeded into a white-walled/white-bottom 384-well plate, followed by treatment with compounds of interest or controls for 24 hours. A luciferase assay mix containing D-luciferin and ATP in PBS is then added to the cells and luminescence quantified on a Luminoskan (Thermo Scientific) luminometer. Modulation of this assay is quantified as an increase in mean luminescence intensity relative to vehicle controls. To evaluate specificity of the AR / ARE-luc assay, several known AR agonists, AR antagonists, and ER-selective compounds were also tested in 5-pt concentration-response format in a minimum of 7 assay plates. OT determined the reproducibility of DHT-induced AR/ARE-luc transcriptional activation with a total of seven 384-well plates run on 2 different days, for 24-h time frames. A minimum of 3 replicate wells were analyzed for each sample with 14 replicate wells for vehicle controls. Luminescence data were captured on the Luminoskan luminometer.

Row | SMILES | outcome | AC50
1 | Nc1cccc2c(N)cccc12 | inactive | 
2 | Oc1cc2ccccc2c2ccccc12 | inactive | 
3 | CC[C@H](c1ccc(O)cc1)[C@@H](CC)c1ccc(O)cc1 | inactive | 
4 | O=C(O)c1ccccc1C(c1ccc(O)cc1)c1ccc(O)cc1 | inactive | 1.95 µM (active)
5 | COCC(C)OCC(C)O (stereo unspecified) | inactive | 
6 | NC(=O)N1C(=O)C(C(=O)c2cc(Cl)cs2)c2cc(F)c(Cl)cc21 (stereo unspecified) | inactive | 
7 | CCCCCCCCCCCCc1ccccc1S(=O)(=O)O | inactive | 
8 | N#C[C@@H]1CC(F)(F)CN1C(=O)CNC1CC2CCC(C1)N2c1ncccn1 (stereo partly specified) | inactive | 
9 | c1ccc2c(c1)ccc1ccccc12 | inactive | 
10 | Cc1cc(CCN2CCN(c3nsc4ccccc34)CC2)cc2c1NC(=O)CC2(C)C | inactive | 
11 | CCC(=C(c1ccc(O)cc1)c1ccc(OCCN(C)C)cc1)c1ccccc1 | inactive | 
12 | OCCC(F)(F)C(F)(F)C(F)(F)C(F)(F)C(F)(F)C(F)(F)C(F)(F)C(F)(F)F |  | 21.8 µM (active)
13 | CC(=O)CC(C)(C)O | inactive | 
14 | Cc1oc(-c2ccccc2)nc1CCOc1ccc(C[C@H](Nc2ccccc2C(=O)c2ccccc2)C(=O)O)cc1 | inactive | 
15 | O=c1c(-c2ccc(O)cc2)coc2cc(O)ccc12 | inactive | 
